In PubChem BioAssay:
Activity calls are given as the source filed them.

Key:
[1] = tested on: Human papillomavirus type 1a protein E7 (residues 44-93); assay: HPV1a E7 fragment binders on microarrays, primary screen, biochemical, small-molecule microarray, residues 44-93, 635 nm fluorescence (AID 1108); details: small-molecule microarray binding, fluorescence 635 nm; higher = more signal;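 further: E7 fragment applied at 1 µg/mL in TBST for 1 h at 4 C; score combines spot fluorescence with its signal to noise ratio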
[2] = modulators of HCV replicon luciferase signal, primary screen, HCV replication inhibitor project, Huh7 cells, luciferase reporter (AID 1109); details: 48 h, higher = more signal;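 further: huh7 hepatoma cells harbouring a luciferase neomycin HCV replicon reporter; luciferase luminescence as measure of HCV replicon replication; test concentration not given here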
[3] = molecular target: Left-right determination factor 2 (Homo sapiens) (UniProt O00292); assay: LEFTY2 binders on small-molecule microarrays, primary screen, biochemical, small-molecule microarray, 635 nm fluorescence scan (AID 1110); details: LEFTY2 binding, higher = more signal
[4] = molecular target: Calmodulin-1 (Homo sapiens) (UniProt P0DP23); assay: CALM1 binders on microarrays, EGTA buffer, profiling panel, biochemical, small-molecule microarray, Cy5-labelled CALM1 (AID 1111); details: Cy5-CALM1 binding fluorescence, higher = more signal;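 further: labelled calmodulin applied in Tris saline Tween buffer holding calcium plus EGTA and DTT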
[5] = molecular target: Calmodulin-1 (Homo sapiens) (UniProt P0DP23); assay: calcium-bound CALM1 binders on microarrays, profiling panel, artefact control for SMM control-protein annotation, biochemical, small-molecule microarray, Cy5-labelled CALM1, plus calcium (AID 1112); details: Cy5-CALM1 binding fluorescence, higher = more signal;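 further: score merges spot fluorescence with signal to noise from triplicate slides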
[6] = small-molecule microarray binders of probe aWnt5a, primary screen, biochemical, biotinylated probe, 635/667 nm fluorescence (AID 1113); details: higher = more signal;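 further: score merges 667 nm fluorescence intensity with signal-to-noise per printed feature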
[7] = small-molecule microarray binders of probe aShh, primary screen, biochemical, biotinylated probe, 635/667 nm fluorescence (AID 1114); details: higher = more signal;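 further: probe is biotin-labelled aShh protein from a stem cell growth factor screen; measures binding of labelled protein to compounds printed on the slide; score merges feature fluorescence at 667 nm with signal-to-noise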
[8] = small-molecule microarray binders of probe aNog, primary screen, biochemical, biotinylated probe, 635/667 nm fluorescence (AID 1115); details: higher = more signal;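 further: probe is biotinylated aNog protein used at 0.15 µg/mL for 1 h at 4 C; z-score combines 667 nm fluorescence of each spot with its signal to noise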
[9] = molecular target: Torsin-1A-interacting protein 1 (Homo sapiens) (UniProt Q5JTV8); assay: LAP1 binders from COS7 cell lysate, primary screen, small-molecule microarray, 635/667 nm fluorescence (AID 1116); details: COS7-hLAP1 lysate binding, 635 nm fluorescence, higher = more signal
[10] = molecular target: Alpha-bungarotoxin (Bungarus multicinctus) (UniProt P60615); assay: alpha-bungarotoxin binders on microarray, profiling panel, artefact control for SMM control protein annotation, biochemical, small-molecule microarray, Alexa647 label, 635/667 nm fluorescence (AID 1117); details: alpha-BTX-A647 binding fluorescence, higher = more signal
Albumin (Bos taurus) = Albumin (Bos taurus) (UniProt P02769); assay: bovine serum albumin binders on microarray, profiling panel, artefact control for SMM control protein annotation, biochemical, small-molecule microarray, Alexa647 label, 635/667 nm fluorescence (AID 1118); details: BSA-A647 binding, fluorescence 635 nm, higher = more signal;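 further: score merges 667 nm emission intensity and signal-to-noise per printed compound spot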
[11] = small-molecule microarray binders of probe aXIP, primary screen, biochemical, NeuroSMM set, 635/667 nm fluorescence (AID 1119); details: higher = more signal, called active from +8 up or from −8 down;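 further: probe is the protein aXip251-270 applied at 1 µg/mL to compound-printed slides; binding of probe to printed compounds measured as 667 nm fluorescence plus signal to noise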
[12] = small-molecule binders of probe aNOTCH3, primary screen, biochemical, small-molecule microarray, 635/667 nm fluorescence (AID 1120); details: higher = more signal;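 further: probe is a biotin-tagged antibody raised against NOTCH3 rather than NOTCH3 protein; score merges spot fluorescence near 667 nm with spot signal to noise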
[13] = small-molecule binders of probe aNOTCH2, primary screen, biochemical, small-molecule microarray, 635/667 nm fluorescence (AID 1121); details: higher = more signal;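 further: score merges feature fluorescence read at 667 nm with its signal to noise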
[14] = molecular target: Carbonic anhydrase 2 (Homo sapiens) (UniProt P00918); assay: CAII small-molecule binders, profiling panel, biochemical, small-molecule microarray, Alexa647-labelled CAII (AID 1122); details: CAII-A647 binding fluorescence, higher = more signal
[15] = COS7 lysate on small-molecule microarray, probe aHis, 635 nm (AID 1123); details: COS7 cell lysate, fluorescence, higher = more signal;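 further: z-score combines 667nm fluorescence intensity with signal-to-noise per printed compound spot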
[16] = compound binding in COS7 lysate, probe aLAP1, primary screen, cell lysate, small-molecule microarray (AID 1124); details: probe aLAP1, fluorescence, higher = more signal;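 further: lysate comes from COS7 cells expressing LAP1 and is applied at 0.3 µg/mL; score merges spot fluorescence near 667 nm with signal-to-noise over triplicate slides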
Sam68 (KHDRBS1) = assay: Sam68 small-molecule binders, primary screen, biochemical, small-molecule microarray, 635 nm fluorescence (AID 1125); details: small-molecule microarray binding, higher = more signal;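 further: score merges 667 nm channel intensity with signal to noise over triplicate slides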
[17] = tested on: Chordin-like protein 2 (CHRDL2); assay: CHRDL2 small-molecule binders, primary screen, biochemical, small-molecule microarray, 635 nm fluorescence (AID 1126); details: small-molecule microarray binding, fluorescence 635 nm; higher = more signal;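 further: printed compound slides probed with Chrdl2 protein at 4 µg/mL for 1 h at 4 C; score merges 667 nm emission intensity with signal to noise over three replicate slides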
[18] = molecular target: Concanavalin-A (Canavalia ensiformis) (UniProt P02866); assay: ConA small-molecule binders, primary screen, artefact control for SMM control protein annotation, biochemical, small-molecule microarray, Alexa647 label, 635 nm (AID 1127); details: ConA-A647 binding fluorescence, higher = more signal;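 further: z combines 667 nm emission intensity with signal-to-noise across three replicate slides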
Chain of Concanavalin-A (Canavalia ensiformis) (P02866 whole entry, looked up): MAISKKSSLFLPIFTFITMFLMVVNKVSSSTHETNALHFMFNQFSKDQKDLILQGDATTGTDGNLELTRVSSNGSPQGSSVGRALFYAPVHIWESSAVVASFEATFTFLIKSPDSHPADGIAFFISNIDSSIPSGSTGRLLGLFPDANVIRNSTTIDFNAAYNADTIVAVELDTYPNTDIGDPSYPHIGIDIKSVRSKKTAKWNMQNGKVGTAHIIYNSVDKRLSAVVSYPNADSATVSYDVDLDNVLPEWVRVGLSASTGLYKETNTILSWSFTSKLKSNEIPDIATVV

Chain of Alpha-bungarotoxin (Bungarus multicinctus) (P60615 whole entry, looked up): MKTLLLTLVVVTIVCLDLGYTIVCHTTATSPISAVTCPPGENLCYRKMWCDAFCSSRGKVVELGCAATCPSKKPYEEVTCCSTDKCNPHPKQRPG
Chain of Torsin-1A-interacting protein 1 (Homo sapiens) (Q5JTV8 whole entry, looked up): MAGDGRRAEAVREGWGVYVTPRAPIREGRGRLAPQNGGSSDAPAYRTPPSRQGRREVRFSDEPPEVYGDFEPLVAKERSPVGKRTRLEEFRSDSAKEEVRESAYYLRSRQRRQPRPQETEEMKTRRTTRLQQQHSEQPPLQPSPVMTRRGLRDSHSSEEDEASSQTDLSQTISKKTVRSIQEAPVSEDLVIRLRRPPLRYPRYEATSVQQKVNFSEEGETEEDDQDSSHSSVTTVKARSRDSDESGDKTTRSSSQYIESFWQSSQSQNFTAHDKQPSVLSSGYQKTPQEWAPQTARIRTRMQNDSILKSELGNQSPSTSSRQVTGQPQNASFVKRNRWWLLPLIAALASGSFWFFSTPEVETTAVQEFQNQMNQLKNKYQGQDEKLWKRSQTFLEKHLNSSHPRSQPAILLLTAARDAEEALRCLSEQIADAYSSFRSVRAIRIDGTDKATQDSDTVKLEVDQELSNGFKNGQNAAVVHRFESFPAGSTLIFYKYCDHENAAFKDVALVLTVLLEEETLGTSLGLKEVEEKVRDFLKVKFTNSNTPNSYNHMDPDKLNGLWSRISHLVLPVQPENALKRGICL
Chain of Left-right determination factor 2 (Homo sapiens) (O00292 whole entry, looked up): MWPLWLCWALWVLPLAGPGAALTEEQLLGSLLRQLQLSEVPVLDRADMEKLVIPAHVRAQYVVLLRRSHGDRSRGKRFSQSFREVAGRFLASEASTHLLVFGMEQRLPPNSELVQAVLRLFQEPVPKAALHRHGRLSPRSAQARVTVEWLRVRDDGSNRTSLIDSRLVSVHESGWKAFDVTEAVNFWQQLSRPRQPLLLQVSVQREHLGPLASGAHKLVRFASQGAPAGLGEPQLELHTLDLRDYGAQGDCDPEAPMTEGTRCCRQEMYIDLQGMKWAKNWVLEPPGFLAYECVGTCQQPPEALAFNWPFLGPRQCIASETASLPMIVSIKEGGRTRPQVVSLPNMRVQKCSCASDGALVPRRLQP
Chain of Albumin (Bos taurus) (P02769 whole entry, looked up): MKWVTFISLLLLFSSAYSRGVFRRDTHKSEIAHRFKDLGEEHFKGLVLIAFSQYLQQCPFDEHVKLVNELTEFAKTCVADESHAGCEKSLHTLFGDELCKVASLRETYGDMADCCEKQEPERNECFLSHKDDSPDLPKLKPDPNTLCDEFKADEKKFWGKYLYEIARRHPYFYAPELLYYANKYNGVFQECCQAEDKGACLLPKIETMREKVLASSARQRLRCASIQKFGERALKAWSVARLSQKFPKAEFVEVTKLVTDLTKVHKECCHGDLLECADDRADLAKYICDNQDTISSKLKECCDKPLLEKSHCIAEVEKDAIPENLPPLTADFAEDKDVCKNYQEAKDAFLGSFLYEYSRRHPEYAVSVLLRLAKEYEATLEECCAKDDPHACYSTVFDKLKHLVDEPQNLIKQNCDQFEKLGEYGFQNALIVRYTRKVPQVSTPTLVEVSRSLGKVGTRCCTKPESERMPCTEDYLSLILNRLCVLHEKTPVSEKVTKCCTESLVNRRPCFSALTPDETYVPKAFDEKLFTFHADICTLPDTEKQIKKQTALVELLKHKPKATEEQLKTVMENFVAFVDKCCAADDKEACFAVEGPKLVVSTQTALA

| SMILES | composite z-score [1] | z-score [2] | composite z-score [3] | composite z-score [4] | composite z-score [5] | composite z-score [6] | composite z-score [7] | composite z-score [8] | composite z-score [9] | composite z-score [10] | composite z-score (Albumin (Bos taurus)) | composite Z-score [11] | composite z-score [12] | composite z-score [13] | composite z-score [14] | composite z-score [15] | composite z-score [16] | composite z-score (Sam68 (KHDRBS1)) | composite z-score [17] | composite z-score [18] |
| --- | --- | --- | --- | --- | --- | --- | --- | --- | --- | --- | --- | --- | --- | --- | --- | --- | --- | --- | --- | --- |
| CC(C)NC(=O)[C@@]1(c2ccc([N+](=O)[O-])cc2)CC(=O)N(C2CCCCC2)[C@@H]1c1ccc(CO)cc1 | 1.46 | -0.778 | -0.016 | -0.0034 | -0.0027 | 0.0115 | -0.553 | 0.275 | 2.08 | 0.621 | 0.807 | -0.107 (inactive) | 0.325 | -0.245 | 0.729 | 2.17 | 0.94 | 1.26 | -0.0413 | 1.02 |
| COC(=O)[C@@]1(Cc2ccc(F)cc2)[C@H]2c3cc(C(=O)N(C)C)n(CCc4ccc(OC)c(Br)c4)c3C[C@H]2CN1C(=O)c1ccccc1 | 0.971 | -3.74 | -0.392 | 0.314 | 0.535 | 1.19 | 0.289 | 2.8 | 0.589 | 0.653 | 0.939 | 0.562 (inactive) | 0.613 | 0.363 | 0.487 | 1.44 | 0.0915 | -0.111 | -0.66 | 0.793 |
| CCCCNC(=O)c1ccc(C#CC(C)(C)C)c(OC(C)=O)c1 | 0.845 | -0.196 | 0.806 | 0.0614 | -0.526 | -0.159 | -0.117 | -0.256 | 0.5 | 0.608 | 0.691 | 0.0956 (inactive) | 0.0744 | -0.181 | 0.728 | -0.0302 | -0.0555 | 1.02 | 0.641 | 0.744 |
| [N-]=[N+]=Nc1ccccc1C[C@]1(C(=O)N2CCOCC2)COC(c2ccc(OCCCO)cc2)=N1 | 1.41 | -1.72 | -0.253 | 0.201 | -0.554 | 0.0317 | 0.14 | -0.527 | 1.08 | 0.664 | 0.808 | 0.04 (inactive) | 0.373 | -0.118 | 0.763 | 2.21 | -0.181 | 1.29 | -0.646 | 0.99 |
| COc1ccc([C@H]2OC[C@@H]3C[C@H](Cc4ccccc4)C(=O)N32)cc1 | 0.156 | -2.66 | 0.367 | 0.106 | -0.668 | 0.188 | 0.111 | -0.113 | 0.373 | 1.59 | -0.0141 | -0.397 (inactive) | 0.03 | -0.101 | -0.0065 | 0.0949 | -0.0729 | 0.0535 | 0.0962 | 0.512 |
| Cc1ccc(NN2C(C(O)c3c(F)cccc3Cl)C=CC3C(=O)N(C4CCCCC4)C(=O)C32)cc1 (stereo not given) | 0.51 | -1.26 | -0.348 | 1.96 | 1.14 | -0.0179 | 0.261 | 1.22 | 0.983 | 1.93 | 0.979 | 0.788 (inactive) | 0.102 | 0.174 | 0.489 | 2.38 | -0.0134 | 1.25 | -0.804 | 1.19 |
| CC(C)[Si]1(C(C)C)OCc2cc(C3CC3)nc(-c3ccc(Oc4ccccc4)cc3)c21 | -1.16 | -2.24 | -0.168 | -0.289 | 0.631 | -0.18 | -0.117 | -0.0208 | -0.414 | -0.336 | -0.808 | -0.26 (inactive) | -0.177 | -0.108 | -0.204 | 0.0215 | -0.238 | -0.459 | -0.368 | -0.725 |
| CCCC=C(CCC)[C@@H](NC(=O)c1cccs1)c1ccc(C(=O)OC)cc1 | 0.805 | -0.122 | 0.698 | 0.318 | -0.276 | 1.34 | 2.03 | 2.91 | 0.406 | 0.159 | -0.0481 | 0.0599 (inactive) | 1.29 | 0.728 | 0.0222 | 0.0362 | -0.0022 | -0.411 | 0.513 | 0.588 |
| COC(=O)[C@@]1(Cc2ccc(OC)cc2)[C@H]2c3cc(C(=O)N4CCCC4)n(CCc4c[nH]c5ccc(OC)cc45)c3C[C@H]2CN1C(=O)c1ccccc1 | 0.113 | -1.93 | 0.221 | 2.28 | 1.46 | 0.155 | 0.504 | 1.54 | 2.19 | 1.38 | 0.93 | -0.453 (inactive) | 0.319 | 0.387 | 0.711 | 2.81 | 0.8 | 1.11 | -1.04 | 0.852 |
| COCCOC(=O)N1C(=O)[C@@]2(c3cc(C#CC4(O)CCCCCC4)ccc31)[C@H](c1ccc(O)cc1)N1[C@H](c3ccccc3)[C@H](c3ccccc3)OC(=O)[C@H]1[C@@H]2C(=O)N1CCN(c2ncccn2)CC1 | 1.35 | -1.58 | 0.45 | 1.83 | 0.18 | 0.0375 | 0.679 | -0.679 | 1.21 | 0.383 | 0.521 | 0.883 (inactive) | 0.0562 | -0.12 | 0.437 | 1.29 | 0.46 | 1.29 | -0.163 | 1.12 |
| NCCCCCCNC(=O)[C@@H]1C[C@@H]2C(=O)N[C@@H](CCCCN)C(=O)N2[C@@H]1c1ccc(O)cc1 | 1.31 | -0.31 | 0.642 | -0.301 | 0.0301 | -0.172 | 0.12 | -0.0087 | 1.66 | -1.03 | -1.58 | 1.7 (inactive) | -0.0431 | -0.0386 | 0.782 | 1.68 | 1.18 | 0.762 | 0.667 | 0.0619 |
